According to article PMC7819943, “Rice protein-binding microarrays: a tool to detect cis-acting elements near promoter regions in rice”:
Over roughly 68,000 sequences, “fluorescence intensity (a.u.)” has its median near 9,100; the highest 2% begin near 16,000. This is one part of a sample in which the highest values are shown more often than they occur.

Each sequence was assayed against OsWRKY34 (Oryza sativa, UniProt Q0JBA9 1-250) (assay: protein-binding microarray (RPBM); PBS, 2% BSA, 51.3 ng/ul salmon testes DNA, 50 uM zinc acetate, 200 nM TF, 25 C, 1 h; high values mean tight binding). Conditions: protein: recombinant; tags: N-terminal polyhistidine and DsRed monomer fusion (pET32a); label: CyDye5-dUTP incorporated in the synthesized complementary strand; 3' TTTTT single-stranded linker to array surface; dsDNA, one strand shown.
Chain of OsWRKY34 (Q0JBA9 entry or part of it): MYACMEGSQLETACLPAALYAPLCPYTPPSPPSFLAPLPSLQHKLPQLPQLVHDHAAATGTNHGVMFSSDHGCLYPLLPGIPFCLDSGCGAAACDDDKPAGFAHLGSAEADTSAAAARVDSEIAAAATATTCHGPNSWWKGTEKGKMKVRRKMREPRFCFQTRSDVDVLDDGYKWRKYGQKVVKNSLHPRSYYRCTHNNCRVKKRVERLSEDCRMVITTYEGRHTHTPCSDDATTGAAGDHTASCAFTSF
In short: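 Per-feature fluorescence intensity (arbitrary units), read on an Axon 4000B scanner, is the binding signal. Transcription factors carrying an N-terminal polyhistidine tag and DsRed fusion were expressed in E. coli BL21-CodonPlus and purified on Ni–NTA. A custom Agilent array, made double-stranded by primer extension with Cy5-dUTP and blocked with 2% BSA, was incubated with 200 nM protein in PBS, 2% BSA, salmon testes DNA and 50 µM zinc acetate at 25 °C for 1 h and then washed.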
In the case of “AAGGTTGGCATGACAATTCTCACTACTTGGACTAACAGTTCGGAGTCACCTAGTGCAG”, the binding signal was 8310 fluorescence intensity (a.u.).
With “CATTGTGCGCTCTGGAGAGGCTCCAAACCACCATTGTTCGCGGAGTCACCTAGTGCAG” the binding signal was 8090 fluorescence intensity (a.u.).
In the case of “CGCCTGTCAAATCCTAGTCAGGGAATCTGTCTTCCATCTACGGAGTCACCTAGTGCAG”, the binding signal was 9100 fluorescence intensity (a.u.).
In the case of “TCGTTGACTTTCTTGCCGTCTCGCCGCCGCCGCCGCCATGCGGAGTCACCTAGTGCAG”, the binding signal was 23600 fluorescence intensity (a.u.).
In the case of “CAACGAAAATACTAACAACATGCACCTGGCCGCGTTGACCCGGAGTCACCTAGTGCAG”, the binding signal was 13900 fluorescence intensity (a.u.).
In the case of “ACACTCTGCTGCATCTCTTATCCCTTCATCTCGGTCTTAACGGAGTCACCTAGTGCAG”, the binding signal was 16600 fluorescence intensity (a.u.).
With “CAAACCTGTGTACTTTCTACGTGTTTTTTCTATGTTTCCGCGGAGTCACCTAGTGCAG” the binding signal was 12100 fluorescence intensity (a.u.).
“CCCTTTCACATGTCACCTCTGACCCACAAACAAACCCTTTCGGAGTCACCTAGTGCAG” was tested, and the binding signal was 8210 fluorescence intensity (a.u.).
In the case of “GTCTTTTGATGCGACGCGATGTGACTCGCCCGACCCAACTCGGAGTCACCTAGTGCAG”, the binding signal was 8940 fluorescence intensity (a.u.).
With “AAATTTTGACTCCTTCAGTTAATGATTTTCGTATACAAATCGGAGTCACCTAGTGCAG” the binding signal was 8180 fluorescence intensity (a.u.).
With “TGGCCGGAGCTAGGGTGGGTGGGTGGTTGGCCGCACCACCCGGAGTCACCTAGTGCAG” the binding signal was 8250 fluorescence intensity (a.u.).
In the case of “ATCCGTCCGTTTCGTTCCGTACGAACCGCCGGCGTTCAAACGGAGTCACCTAGTGCAG”, the binding signal was 8580 fluorescence intensity (a.u.).
With “GATGTGTTGGCTGTCTTTGTTTTTTTTTTCCTGGTTTACCCGGAGTCACCTAGTGCAG” the binding signal was 14000 fluorescence intensity (a.u.).
“CTGCAATCTAGCCATCTGTTATCTATCCATGCATCGATGTCGGAGTCACCTAGTGCAG” was tested, and the binding signal was 8120 fluorescence intensity (a.u.).
For “TTTCGTCAGCTGATCGTATATTGACCTTTTCTGTCTCTGTCGGAGTCACCTAGTGCAG”, the binding signal was 10500 fluorescence intensity (a.u.).
With “GCCCTTTTCACGGTTTTTCCTGATCTTTCTGGGCTTTCTCCGGAGTCACCTAGTGCAG” the binding signal was 18800 fluorescence intensity (a.u.).
In the case of “TAAATGTTTAACGTCGTTGACTTTTTTAAACATGTATGACCGGAGTCACCTAGTGCAG”, the binding signal was 19200 fluorescence intensity (a.u.).
In the case of “CATTTTTGTTTTTTACTGGGAGATTTTTTTTCCTTTTTCTCGGAGTCACCTAGTGCAG”, the binding signal was 11200 fluorescence intensity (a.u.).
In the case of “ATCCTGTATCGTCCAGAATGCTTCTTCCATCCTAATCACCCGGAGTCACCTAGTGCAG”, the binding signal was 9220 fluorescence intensity (a.u.).
In the case of “ATGACATGTCATGGGACTTACTTTACATGGTTTTGAATACCGGAGTCACCTAGTGCAG”, the binding signal was 8140 fluorescence intensity (a.u.).
For “TTTCTTGTTTTCTTCTCATTCTTCTTTTTTTTCTTTCTTCCGGAGTCACCTAGTGCAG”, the binding signal was 14700 fluorescence intensity (a.u.).
In the case of “ATATTTAAAAAAGTCAACGGCGTCAAACATTTTGAAACGGCGGAGTCACCTAGTGCAG”, the binding signal was 16800 fluorescence intensity (a.u.).
For “TTTAAAAGTCAACGGCGTCAGAGGGAGTATATATTTTAGCCGGAGTCACCTAGTGCAG”, the binding signal was 9840 fluorescence intensity (a.u.).
“ATATTTAAAAAAGTCAACGGCGTCAAACATTTTGAGATAGCGGAGTCACCTAGTGCAG” was tested, and the binding signal was 9320 fluorescence intensity (a.u.).
For “GGTTTGGGGTGGTTTATTGTACAATAAAGATAAAGTTACCCGGAGTCACCTAGTGCAG”, the binding signal was 19000 fluorescence intensity (a.u.).
In the case of “CCGTATTTTAATATATGACGTCGTTGACTTTTTAACCAACCGGAGTCACCTAGTGCAG”, the binding signal was 27300 fluorescence intensity (a.u.).
“ACTCGTTGACCAAAGGGAGTGGAGTTTGAAAGGGTGGGAGCGGAGTCACCTAGTGCAG” was tested, and the binding signal was 14600 fluorescence intensity (a.u.).
With “TTTATACTCCTTCTGTTTCATATTATTTTTTTCTACTAGTCGGAGTCACCTAGTGCAG” the binding signal was 8860 fluorescence intensity (a.u.).
“TTCCTTTGTTTAGTTGTTTGTTTTACATTCCACTCTACTACGGAGTCACCTAGTGCAG” was tested, and the binding signal was 9220 fluorescence intensity (a.u.).
With “CATCCAAATAGGTTCTTTTAGTTCAATTTTGGGGCAGTTTCGGAGTCACCTAGTGCAG” the binding signal was 9920 fluorescence intensity (a.u.).
For “AATGGTCAAACGTTGGATAAAAAGTCAACGGCGTCATACACGGAGTCACCTAGTGCAG”, the binding signal was 14700 fluorescence intensity (a.u.).
“CTCTTTTCTTTCTTTTCTTTTCCTTTCTTTTTCCTTTCTTCGGAGTCACCTAGTGCAG” was tested, and the binding signal was 8540 fluorescence intensity (a.u.).
With “CACCGTTGACTTTTTGACCAACGTTTGACCCTTTGTTTTACGGAGTCACCTAGTGCAG” the binding signal was 57700 fluorescence intensity (a.u.).
For “GGGAGTCAAAGTAGACTTATTCTTCCCCAATCCATCTCAGCGGAGTCACCTAGTGCAG”, the binding signal was 8330 fluorescence intensity (a.u.).
“TAAAAAAGTCAACGGCGTTAAACATTTTGGGATGGAGGGACGGAGTCACCTAGTGCAG” was tested, and the binding signal was 11200 fluorescence intensity (a.u.).
“ATTATTAATAAAACTCATTCTATAACTCTGGACTAATTCGCGGAGTCACCTAGTGCAG” was tested, and the binding signal was 8200 fluorescence intensity (a.u.).
In the case of “CCGCATTTTAATGTATGACGTCATTGACTTTTCGATCAACCGGAGTCACCTAGTGCAG”, the binding signal was 10200 fluorescence intensity (a.u.).
In the case of “GAAGCTGGGTTATACTTTCACCATTTTTTTACTCGATCGACGGAGTCACCTAGTGCAG”, the binding signal was 8460 fluorescence intensity (a.u.).
With “CTTCGTGTTCGTCGTGGTCTCTTGTTTCTTCTTCTTCTTCCGGAGTCACCTAGTGCAG” the binding signal was 22000 fluorescence intensity (a.u.).
With “ACCATGTTGACTTTTTGCACATTTATAGAATCTTTTGGTACGGAGTCACCTAGTGCAG” the binding signal was 21800 fluorescence intensity (a.u.).
In the case of “TTCTTGCTAGTTCTTGTAGTATCTGGTTCTTGCTAGTTCTCGGAGTCACCTAGTGCAG”, the binding signal was 10800 fluorescence intensity (a.u.).
“CACCACCTTTGTTTGCTGCTCTCCATTTTTTTTCTTCGTTCGGAGTCACCTAGTGCAG” was tested, and the binding signal was 10200 fluorescence intensity (a.u.).
“ATTTTTTCCTCTAATTAAGTCATATCACATCAATTGTTTTCGGAGTCACCTAGTGCAG” was tested, and the binding signal was 10200 fluorescence intensity (a.u.).
For “CGGATGGTCAAACGTTGGTCAAAAAGTCAACGGCGTCATACGGAGTCACCTAGTGCAG”, the binding signal was 19600 fluorescence intensity (a.u.).
